# Data from the supplement of paper PMC7765376.
# Over roughly 1,500 compounds, “Excess HSA synergy score (sum over dose matrix of excess over highest single agent)” has its median near 43; the lowest 2% begin near -900. The list comes from a sample in which the lowest values are over-represented; it also holds similar structures and randomly drawn compounds.
# System: PEO-1
# Assay: Excess HSA synergy score (sum over dose matrix of excess over highest single agent) (score (summed % response)); higher = less synergy / more antagonism (negative = synergy)
# Conditions: 72 h; read-out: viability/apoptosis luminescence (CellTiter-Glo or Caspase3-Glo / not stated per table); matrix design: 6x6, 5-fold dilutions (primary screen)
row,Compound,Excess HSA synergy score
1,CC(C)(C)c1cc(C(C)(C)C)c(NC(=O)c2c[nH]c3ccccc3c2=O)cc1O [Ivacaftor] + CC[C@H](NC(=O)[C@H](C)NC)C(=O)N1C[C@@H](O)C[C@H]1Cc1c(-c2[nH]c3cc(F)ccc3c2C[C@@H]2C[C@H](O)CN2C(=O)[C@H](CC)NC(=O)[C@H](C)NC)[nH]c2cc(F)ccc12 [Birinapant],116
2,OCCC#Cc1nc(-c2ccc(F)cc2)c(-c2ccncc2)n1CCCc1ccccc1 + CC[C@H](NC(=O)[C@H](C)NC)C(=O)N1C[C@@H](O)C[C@H]1Cc1c(-c2[nH]c3cc(F)ccc3c2C[C@@H]2C[C@H](O)CN2C(=O)[C@H](CC)NC(=O)[C@H](C)NC)[nH]c2cc(F)ccc12 [Birinapant],286
3,Cc1ccc(/C=N/NC(=O)c2ccccc2Oc2ccccc2)o1 + CC[C@H](NC(=O)[C@H](C)NC)C(=O)N1C[C@@H](O)C[C@H]1Cc1c(-c2[nH]c3cc(F)ccc3c2C[C@@H]2C[C@H](O)CN2C(=O)[C@H](CC)NC(=O)[C@H](C)NC)[nH]c2cc(F)ccc12 [Birinapant],277
4,CCN1CCN(c2ccc(Nc3cc(N(C)C(=O)Nc4c(Cl)c(OC)cc(OC)c4Cl)ncn3)cc2)CC1 [Infigratinib] + CC[C@H](NC(=O)[C@H](C)NC)C(=O)N1C[C@@H](O)C[C@H]1Cc1c(-c2[nH]c3cc(F)ccc3c2C[C@@H]2C[C@H](O)CN2C(=O)[C@H](CC)NC(=O)[C@H](C)NC)[nH]c2cc(F)ccc12 [Birinapant],-48.8
5,c1ccc2c(-c3cnn4cc(-c5ccc(N6CCNCC6)cc5)cnc34)ccnc2c1 + CC[C@H](NC(=O)[C@H](C)NC)C(=O)N1C[C@@H](O)C[C@H]1Cc1c(-c2[nH]c3cc(F)ccc3c2C[C@@H]2C[C@H](O)CN2C(=O)[C@H](CC)NC(=O)[C@H](C)NC)[nH]c2cc(F)ccc12 [Birinapant],-53.9
6,Cc1ccc(CN2CCNCC2)cc1NC(=O)CNc1ccc(F)c(F)c1 + CC[C@H](NC(=O)[C@H](C)NC)C(=O)N1C[C@@H](O)C[C@H]1Cc1c(-c2[nH]c3cc(F)ccc3c2C[C@@H]2C[C@H](O)CN2C(=O)[C@H](CC)NC(=O)[C@H](C)NC)[nH]c2cc(F)ccc12 [Birinapant],191
7,COc1ccc(/C=C\c2cc(OC)c(OC)c(OC)c2)cc1NC(=O)[C@@H](N)CO [Ombrabulin] + CC[C@H](NC(=O)[C@H](C)NC)C(=O)N1C[C@@H](O)C[C@H]1Cc1c(-c2[nH]c3cc(F)ccc3c2C[C@@H]2C[C@H](O)CN2C(=O)[C@H](CC)NC(=O)[C@H](C)NC)[nH]c2cc(F)ccc12 [Birinapant],-98.3
8,CC(C)c1cc(C(C)C)c(CC(=O)NS(=O)(=O)Oc2c(C(C)C)cccc2C(C)C)c(C(C)C)c1 [Avasimibe] + CC[C@H](NC(=O)[C@H](C)NC)C(=O)N1C[C@@H](O)C[C@H]1Cc1c(-c2[nH]c3cc(F)ccc3c2C[C@@H]2C[C@H](O)CN2C(=O)[C@H](CC)NC(=O)[C@H](C)NC)[nH]c2cc(F)ccc12 [Birinapant],95.2
9,CCOc1cc(C(=O)Nc2ccc(Cl)c(-c3nc4ccccc4[nH]3)c2)cc(OCC)c1OCC + CC[C@H](NC(=O)[C@H](C)NC)C(=O)N1C[C@@H](O)C[C@H]1Cc1c(-c2[nH]c3cc(F)ccc3c2C[C@@H]2C[C@H](O)CN2C(=O)[C@H](CC)NC(=O)[C@H](C)NC)[nH]c2cc(F)ccc12 [Birinapant],142
10,O=C(CO)N1CCC(c2n[nH]c(-c3ccc(Cl)cc3)c2-c2ccncn2)CC1 + CC[C@H](NC(=O)[C@H](C)NC)C(=O)N1C[C@@H](O)C[C@H]1Cc1c(-c2[nH]c3cc(F)ccc3c2C[C@@H]2C[C@H](O)CN2C(=O)[C@H](CC)NC(=O)[C@H](C)NC)[nH]c2cc(F)ccc12 [Birinapant],244
11,"CC(=O)C1=C(O)C=C2Oc3c(C(C)=O)c(O)c(C)c(O)c3C2(C)C1=O (single isomer, unassigned; (+)) [(+)-Usniacin] + CC[C@H](NC(=O)[C@H](C)NC)C(=O)N1C[C@@H](O)C[C@H]1Cc1c(-c2[nH]c3cc(F)ccc3c2C[C@@H]2C[C@H](O)CN2C(=O)[C@H](CC)NC(=O)[C@H](C)NC)[nH]c2cc(F)ccc12 [Birinapant]",-123
12,CCNC(=O)Nc1ccc(-c2nc3c(c(N4CCOC[C@@H]4C)n2)CCN(C2COC2)C3)cc1 + CC[C@H](NC(=O)[C@H](C)NC)C(=O)N1C[C@@H](O)C[C@H]1Cc1c(-c2[nH]c3cc(F)ccc3c2C[C@@H]2C[C@H](O)CN2C(=O)[C@H](CC)NC(=O)[C@H](C)NC)[nH]c2cc(F)ccc12 [Birinapant],-44.2
13,C=C(C)[C@@H]1CC[C@]2(C)CC[C@]3(C)[C@H](CC[C@@H]4[C@@]5(C)CC[C@H](O)C(C)(C)[C@@H]5CC[C@]43C)[C@@H]12 [Lupeol] + CC[C@H](NC(=O)[C@H](C)NC)C(=O)N1C[C@@H](O)C[C@H]1Cc1c(-c2[nH]c3cc(F)ccc3c2C[C@@H]2C[C@H](O)CN2C(=O)[C@H](CC)NC(=O)[C@H](C)NC)[nH]c2cc(F)ccc12 [Birinapant],-39.9
14,CN1CCN(c2nc(C3=C(c4c[nH]c5ccccc45)C(=O)NC3=O)c3ccccc3n2)CC1 [Sotrastaurin] + CC[C@H](NC(=O)[C@H](C)NC)C(=O)N1C[C@@H](O)C[C@H]1Cc1c(-c2[nH]c3cc(F)ccc3c2C[C@@H]2C[C@H](O)CN2C(=O)[C@H](CC)NC(=O)[C@H](C)NC)[nH]c2cc(F)ccc12 [Birinapant],84.5
15,CC(C)(OCc1nn(Cc2ccccc2)c2ccccc12)C(=O)O [Bindarit] + CC[C@H](NC(=O)[C@H](C)NC)C(=O)N1C[C@@H](O)C[C@H]1Cc1c(-c2[nH]c3cc(F)ccc3c2C[C@@H]2C[C@H](O)CN2C(=O)[C@H](CC)NC(=O)[C@H](C)NC)[nH]c2cc(F)ccc12 [Birinapant],-236
16,O=C(NNC(=O)c1ccc(CNS(=O)(=O)c2ccc(F)c(Cl)c2)cc1)c1ccccc1 + CC[C@H](NC(=O)[C@H](C)NC)C(=O)N1C[C@@H](O)C[C@H]1Cc1c(-c2[nH]c3cc(F)ccc3c2C[C@@H]2C[C@H](O)CN2C(=O)[C@H](CC)NC(=O)[C@H](C)NC)[nH]c2cc(F)ccc12 [Birinapant],144
17,C=CC(=O)Nc1cc2c(Nc3ccc(F)c(Cl)c3)ncnc2cc1C#CC(C)(C)N1CCN(C)CC1 + CC[C@H](NC(=O)[C@H](C)NC)C(=O)N1C[C@@H](O)C[C@H]1Cc1c(-c2[nH]c3cc(F)ccc3c2C[C@@H]2C[C@H](O)CN2C(=O)[C@H](CC)NC(=O)[C@H](C)NC)[nH]c2cc(F)ccc12 [Birinapant],44.3
18,COc1cc2c(cc1Cc1cccc(Cl)c1F)c(=O)c(C(=O)O)cn2[C@H](CO)C(C)C [Elvitegravir] + CC[C@H](NC(=O)[C@H](C)NC)C(=O)N1C[C@@H](O)C[C@H]1Cc1c(-c2[nH]c3cc(F)ccc3c2C[C@@H]2C[C@H](O)CN2C(=O)[C@H](CC)NC(=O)[C@H](C)NC)[nH]c2cc(F)ccc12 [Birinapant],326
19,CC(=O)NCCC(=O)N[C@@H](CCC(N)=O)C(=O)N[C@@H](CO)C(=O)N[C@@H](CCC(N)=O)C(=O)N[C@@H](CCC(N)=O)C(=O)N[C@H](C(=O)N[C@@H](Cc1ccccc1)C(=O)N[C@]1(C)CCCCCC/C=C\CCC[C@@](C)(C(=O)N[C@@H](CCC(N)=O)C(=O)N[C@@H](CC(N)=O)C(N)=O)NC(=O)[C@H](CC(C)C)NC(=O)[C@H](CC(C)C)NC(=O)[C@@H](CCCNC(=N)N)NC(=O)[C@H](Cc2c[nH]c3ccccc23)NC(=O)[C@H](CC(C)C)NC(=O)[C@H](CC(N)=O)NC1=O)[C@H](C)O + CC[C@H](NC(=O)[C@H](C)NC)C(=O)N1C[C@@H](O)C[C@H]1Cc1c(-c2[nH]c3cc(F)ccc3c2C[C@@H]2C[C@H](O)CN2C(=O)[C@H](CC)NC(=O)[C@H](C)NC)[nH]c2cc(F)ccc12 [Birinapant],168
20,C[C@@H]1CN(Cc2ccc(F)cc2)[C@@H](C)CN1C(=O)c1cc2c(C(=O)C(=O)N(C)C)cn(C)c2cc1Cl [Talmapimod] + CC[C@H](NC(=O)[C@H](C)NC)C(=O)N1C[C@@H](O)C[C@H]1Cc1c(-c2[nH]c3cc(F)ccc3c2C[C@@H]2C[C@H](O)CN2C(=O)[C@H](CC)NC(=O)[C@H](C)NC)[nH]c2cc(F)ccc12 [Birinapant],190
21,Cc1c(C(=O)Nc2ccc(N3C[C@@H](C)O[C@@H](C)C3)nc2)cccc1-c1ccc(OC(F)(F)F)cc1 [Sonidegib] + CC[C@H](NC(=O)[C@H](C)NC)C(=O)N1C[C@@H](O)C[C@H]1Cc1c(-c2[nH]c3cc(F)ccc3c2C[C@@H]2C[C@H](O)CN2C(=O)[C@H](CC)NC(=O)[C@H](C)NC)[nH]c2cc(F)ccc12 [Birinapant],68.2
22,Cc1noc(-c2ccc(CSCCC(=O)O)cc2)c1NC(=O)OC(C)c1ccccc1Cl (stereo not drawn) + CC[C@H](NC(=O)[C@H](C)NC)C(=O)N1C[C@@H](O)C[C@H]1Cc1c(-c2[nH]c3cc(F)ccc3c2C[C@@H]2C[C@H](O)CN2C(=O)[C@H](CC)NC(=O)[C@H](C)NC)[nH]c2cc(F)ccc12 [Birinapant],351
23,CCOc1ccc(Cc2cc([C@@H]3O[C@H](CO)[C@@H](O)[C@H](O)[C@H]3O)ccc2Cl)cc1 [Dapagliflozin] + CC[C@H](NC(=O)[C@H](C)NC)C(=O)N1C[C@@H](O)C[C@H]1Cc1c(-c2[nH]c3cc(F)ccc3c2C[C@@H]2C[C@H](O)CN2C(=O)[C@H](CC)NC(=O)[C@H](C)NC)[nH]c2cc(F)ccc12 [Birinapant],212
